Measurements taken from PubChem BioAssay (NCI).
About 83,000 compounds went through this panel and 20% of them were active in at least one assay; those are over-represented in the sample as a whole.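 Single-concentration screen, 48 h exposure, 96-well plates. Endpoint: percent growth. Below 10 = active.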 A number with no mark means an inactive call. Calls of active or inactive are those of the source.

Each compound was assayed on NCI-H226 lung (assay: NCI-60 one-dose screen, 48 h (100 = growth as untreated, 0 = no growth, -100 = all killed)). Conditions: 10 µM unless noted.
Experimental: Growth inhibition of the NCI-H226 human Non-Small Cell Lung tumor cell line is measured as a screen for anti-cancer activity. Cells are grown in 96 well plates and exposed to the test compound for 48 hours. Compounds are tested at a single concentration, which is 10^-5 M for most compounds. The reported endpoint is percent growth (GI% or GIPRCNT), where numbers from 0 - 100% represent growth inhibition, and numbers from -100% - 0 represent cell death. For example, a value of 40 represents 60% growth inhibition. A value of 0 means no net growth occurred over the course of the experiment. A value of -40 indicates 40% of cells at the beginning of the experiment died by the end of the experiment. A value of -100 means all cells are dead at the end of the experiment.
NCI-60 Human Tumor Cell Lines Screen was performed using the standard one-dose NCI protocol, which is described in more detail at https://dtp.cancer.gov/discovery_development/nci-60/default.htm.
Compounds with GIPRCNT values below 10 were considered active. Activity score was based on GIPRCNT using the following formula: […]
Score is 0 for GIPRCNT values of 100 or above, 50 for GIPRCNT values of 0, and 100 for GIPRCNT values of -100.

SMILES	growth
Cc1ccccc1-c1cc(Cc2ccc(F)cc2)c(=O)[nH]n1	105%
O=S(=O)(c1cccc(NC2=Nc3cccc4cccc2c34)c1)N1CCCC1	62.3%
CCCCCN1C=C/C(=C\C(=O)N(C)c2cccc3ccccc23)c2ccccc21	101%
O=C(NNc1nc(Cl)nc(N2CCN(C(c3ccccc3)c3ccccc3)CC2)n1)c1ccccc1	48%
CCCCCOc1ccc(/C=N/Nc2cc(C)nc3ccc(Br)cc23)cc1	91.5%
CCOC(=O)c1cnc2c(cnn2CC)c1NN=C(C)C	86.6%
Clc1nc(Cl)c2ncn(CCOCCn3cnc4c(Cl)nc(Cl)nc43)c2n1	-74.2% (active)
C#CCn1cc(C=C2C(=O)NC(=S)NC2=O)c2cc(Cl)ccc21	61.6%
O=C(O)c1cn(C2CC2)c2cc(N3CCN(C(=O)C[n+]4cccc5ccccc54)CC3)c(F)cc2c1=O	101%
c1ccc2c(-c3c4ccsc4cc4[nH]c5ccccc5c34)c[nH]c2c1	67.9%
O=C(N=Nc1c(O)[nH]c2ccc(F)cc12)c1cc2ccccc2[nH]1	94.6%
O=C(Nc1ccc2ncnc(Nc3ccc(Oc4cccc(F)c4)c(Cl)c3)c2c1)c1ccc(CNCCO)cc1	91.6%
CC(=O)N1c2ccccc2NC2=C(C(=O)N(Cc3ccccc3)C2(C)C)C1c1ccco1 (stereo not given)	65.7%
COc1c(Cl)cc(Cl)c2ccc(C=C3C(=O)N(C)C(=O)N(C)C3=O)nc12	100%
COc1ccccc1C(C[N+](=O)[O-])c1c(-c2ccccc2)[nH]c2cc(C)ccc12 (stereo not given)	53.1%
COc1ccc(-c2nc3sccn3c2/C=C/C(=O)c2cc(OC)c(OC)c(OC)c2)cc1	87.4%
Cn1c(COC(=O)NCCc2ccccn2)nc2c(N3CCOCC3)nc(Cl)nc21	25.2%
c1cnc2nc3c(cc2c1)oc1ccccc13	93.2%
CN1CCCC1=Nc1ccccc1	104%
Cc1[nH]c(C(=O)Nc2ccccc2OCc2cccc(C(=O)NCCN)c2)c(Cl)c1Cl	87.8%

SMILES	growth
Clc1ccc2c(c1)c(-c1ccccc1)nc1nncn12	114%
NS(=O)(=O)c1cccc(NC(=O)C(=O)C2C(=O)Nc3ccccc32)c1 (stereo not given)	95.9%
O=C(Nc1cccc(Cl)c1)c1cc(Cl)ccc1O	-2.52% (active)
CC(=O)OCC(=O)C1(O)C(C)CC2C3C=C(C)C4=Cc5c(cnn5-c5ccccc5)CC4(C)C3C(O)CC21C (stereo not given)	43.2%
CN1C(=O)N(C)C2NC(N/N=C/c3ccccc3)=NC21 (stereo not given)	95%
O=C(N/N=C/c1ccc(F)cc1)c1ccccc1Nc1cccc(C(F)(F)F)c1	95.8%
COc1cccc(CNCCN2C(=O)c3ccc4c5c(ccc(c35)C2=O)C(=O)N(CCNCc2cccc(OC)c2)C4=O)c1	95.8%
N#CSCC1CC(O)(c2ccccc2)C(c2ccccc2)C(c2ccc(F)cc2)O1 (stereo not given)	63.1%
O=S(=O)(NCCCNc1nccc(-c2c(-c3cccc(O)c3)nc3occn23)n1)c1ccc(Br)cc1	103%
COc1cc(CCNc2nc3cc(N)cc(N)c3nc2-c2ccccc2)cc(OC)c1	90.5%
C=C1C(=O)O[C@H]2[C@H]1CC/C(COC(=O)NCCc1c[nH]c3ccc(Cl)cc13)=C\CC[C@@]1(C)O[C@@H]21	30.7%
CC1(C)CC[C@]2(C(=O)NCC#CCN3CCOCC3)CC[C@]3(C)C(=CC[C@@H]4[C@@]5(C)Cc6c([nH]c7ccccc67)C(C)(C)[C@@H]5CC[C@]43C)[C@@H]2C1	95.1%
CN1CCN(CCCNc2nccc(-c3c(-c4ccc(F)c(O)c4)nc4sccn34)n2)S1(=O)=O	105%
CC(=O)c1c(-c2ccc(OC(F)(F)F)cc2)nc2ccccn12	91%
O=C1c2ccccc2-c2c1c1c(NCCCO)nc3ccccc3c1n2Cc1ccccc1	21.5%
COc1ccc(C2=NN(C(C)=O)C(c3cn(Cc4ccc(Cl)cc4)c4ccccc34)C2)cc1 (stereo not given)	67.6%
Cc1cc2nc(-c3ccccc3)c(-c3ccccc3)nc2cc1C	94.9%
COc1cccc(CCC(=O)c2cc3c(N)c(C(=O)Nc4cccc(Cl)c4C)sc3nc2C)c1	45.7%
Cc1ccc(C2CC(c3cccc(Nc4ccncc4)c3)=NN2c2ccc(Cl)cc2)cc1 (stereo not given)	-38.8% (active)
COc1ccc(-c2c(-c3ccccc3)noc2N)cc1OC	113%
